In PubChem BioAssay:
Calls of active or inactive are those of the source.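 The calls were made as follows, unless noted: active = inhibition of the reporter signal at or above 50%; inactive = inhibition below 50%.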

Tests used:
[1] = inhibitors of TNFa-induced NFkB p65 translocation, primary screen, imaging, HUVEC, MLSMR starter and 10KST1 sets (AID 438;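 active = inhibition above 20% together with a positive visual image hit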;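 also: compound added about 3h40 before a 20 min TNFalpha stimulation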;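 as to inhibition: signal is the nuclear over cytoplasmic p65 intensity ratio per well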); conditions: HUVEC TNFa-induced p65 nuclear translocation; cell count: measured here: nuclei count (cytotoxicity indicator), at 2.08 µM; inhibition: at 2 µM, stronger effect = higher value, 0% TNFa-plus-vehicle, 100% no-TNFa wells
[2] = inhibitors of mutant huntingtin aggregation, primary screen, imaging, exon1htt(103Q)mCFP cells, high-content imaging (AID 483;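 active = visual image review flags a hit and inhibition of aggregation exceeds 20%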;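 also: compound exposure lasted 3 days before fixation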;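 as to nuclei count: percent of the per-plate median nuclei count of sample wells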); conditions: exon1htt(103Q)mCFP cell line, aggregate imaging, at 2 µM; inhibition of aggregation: stronger effect = higher value; nuclei count: measured here: cell count, toxicity
[3] = inhibitors of E-selectin induction by TNFa, primary screen, imaging, HUVEC, immunofluorescence, MLSMR starter and 10KST1 sets (AID 487;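 active = visually confirmed hit in the image check and inhibition above 20%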;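 as to inhibition: signal is fraction of cell area covered by stained E-selectin grains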;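 as to nuclei count: 100% = median nuclei count of all wells on the same plate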); conditions: HUVEC TNFalpha-induced E-selectin immunofluorescence imaging, at 2 µM; inhibition: stronger effect = higher value; nuclei count: measured here: cell number, toxicity
[4] = target: Voltage-gated potassium channel subunit beta-2 (Rattus norvegicus) (UniProt P62483); test: KvBeta enzyme negative modulators, primary screen, biochemical, NADPH fluorescence (AID 622;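 active = fluorescence slope higher than the sample average by over 3 SD, cut at about -0.22 in these data, passing the limit was not always enough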;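 also: slope of raw intensity against log time taken from 70 to 1610 s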); conditions: recombinant KvBeta, 4-cyanobenzaldehyde reduction, at 10 µM, stronger effect = higher value
[5] = target: Voltage-gated potassium channel subunit beta-2 (Rattus norvegicus) (UniProt P62483); test: KvBeta positive modulators, primary screen, biochemical, NADPH fluorescence (AID 623;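 active = NADPH fluorescence slope more negative than the mean of all samples by about 3 SD, 99.7% confidence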;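 also: fluorescence intensity change per second fitted from 20 to 320 s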); conditions: Recombinant KvBeta, NADPH fluorescence decrease slope, 10 min; at 10 µM; stronger effect = lower value
[6] = target: Alpha-2C adrenergic receptor (Homo sapiens) (UniProt P18825); test: modulators of alpha2C/GIRK thallium flux, primary screen, cell-based, HEK293 alpha2C/GIRK1/2 (AID 624;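 active = fluorescence slope after compound addition differing from the mean of all screened samples at 99.7% confidence, in either direction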;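 also: slope of fluorescence ratio to pre-addition baseline per second over 15 to 24 s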); conditions: thallium flux BTC fluorescence, at 10 µM, actives lie on both sides
[7] = inhibitors of Sendai virus-induced IRF3 signaling, primary screen, TLR/RLR signaling modifier project, cell-based, Sendai virus stimulus, luciferase, 10K MLSCN set (AID 602276;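 active = inhibition at or above 50% at 10 µM; inactive = inhibition below 50%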;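 also: firefly luciferase from ISG56 promoter only with Renilla not read in this screen; 0% = Sendai virus plus DMSO and 100% = medium plus DMSO without virus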); conditions: HEK293 RL24 IRF3 luciferase reporter, at 10 µM, stronger effect = higher value
[8] = inhibitors of poly I:C-induced TLR3 signaling, primary screen, cell-based, poly I:C stimulus, luciferase, 10K MLSCN set (AID 602277); conditions: HEK293-TLR3 RL24 IRF3 luciferase reporter, at 10 µM, stronger effect = higher value

Chain of Alpha-2C adrenergic receptor (Homo sapiens) (P18825 whole entry, looked up): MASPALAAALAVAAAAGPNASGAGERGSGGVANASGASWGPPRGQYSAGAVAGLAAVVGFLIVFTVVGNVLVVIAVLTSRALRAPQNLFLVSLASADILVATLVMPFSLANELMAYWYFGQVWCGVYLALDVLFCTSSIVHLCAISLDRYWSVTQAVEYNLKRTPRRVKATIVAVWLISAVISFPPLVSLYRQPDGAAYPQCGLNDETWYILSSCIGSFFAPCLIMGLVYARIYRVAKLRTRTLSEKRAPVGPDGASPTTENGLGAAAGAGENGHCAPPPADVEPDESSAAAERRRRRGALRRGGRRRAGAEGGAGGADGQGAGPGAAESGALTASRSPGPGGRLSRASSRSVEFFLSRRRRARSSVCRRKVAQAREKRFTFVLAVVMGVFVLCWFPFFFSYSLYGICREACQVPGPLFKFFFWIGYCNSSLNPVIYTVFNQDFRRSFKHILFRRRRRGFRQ
Chain of Voltage-gated potassium channel subunit beta-2 (Rattus norvegicus) (P62483 whole entry, looked up): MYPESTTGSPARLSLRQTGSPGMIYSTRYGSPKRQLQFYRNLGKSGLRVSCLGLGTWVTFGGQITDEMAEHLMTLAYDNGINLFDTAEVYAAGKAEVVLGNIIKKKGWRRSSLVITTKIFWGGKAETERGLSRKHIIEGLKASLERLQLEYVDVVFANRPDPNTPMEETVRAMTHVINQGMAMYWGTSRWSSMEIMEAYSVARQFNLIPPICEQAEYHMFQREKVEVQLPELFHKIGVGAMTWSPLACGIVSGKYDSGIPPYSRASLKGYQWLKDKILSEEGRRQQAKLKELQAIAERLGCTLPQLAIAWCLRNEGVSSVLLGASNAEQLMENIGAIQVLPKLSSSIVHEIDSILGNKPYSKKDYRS

Row | Structure (SMILES) | cell count [1] | inhibition [1] | inhibition of aggregation [2] | nuclei count [2] [%] | inhibition [3] | nuclei count [3] [%] | fluorescence slope [4] | NADPH fluorescence slope [5] | slope [6] | inhibition [7] | inhibition [8]
1 | COc1cc2c(C#N)c(N3CCN(c4ccccc4OC)CC3)nc(N)c2c(N)n1 | 660 | 0.7% (inactive) | -14.7% (inactive) | 99.8 | -76.6% (inactive) | 109 | -0.178 (inactive) | 1.8e-06 (inactive) | 0.00562 (inactive) | -0.302% (inactive) | -36.5% (inactive)
2 | Cc1ccc(S(=O)(=O)CC(=O)N2CCCCCC2)cc1 | 615 | 9.2% (inactive) | 17% (inactive) | 103 | -33% (inactive) | 112 | -0.504 (inactive) | -5.2e-05 (inactive) | 0.0061 (inactive) | -16.3% (inactive) | -15.4% (inactive)
3 | CSc1nc(N2CCOCC2)c2ccccc2n1 | 730 | -29.3% (inactive) | 13.4% (inactive) | 80.7 | -56.6% (inactive) | 114 | -0.601 (inactive) | -3.9e-05 (inactive) | 0.00469 (inactive) | 6.41% (inactive) | -10.5% (inactive)
4 | CN(C)c1cccc(C(=O)OCC(=O)NCc2ccco2)c1 | 806 | -12.9% (inactive) | 5.8% (inactive) | 85.3 | 9.6% (inactive) | 97.5 | -0.603 (inactive) | 3e-05 (inactive) | 0.0074 (inactive) | 10.8% (inactive) | 5.69% (inactive)
5 | Cc1nc2sc(C(c3cccc(F)c3)N3CCC(C)CC3)c(O)n2n1 (stereo not drawn) | 231 | -5.4% (inactive) | -13.1% (inactive) | 109 | 9.7% (inactive) | 108 | -0.524 (inactive) | -7.2e-05 (inactive) | 0.00644 (inactive) | 14.4% (inactive) | 17% (inactive)
6 | CC1=C(C(=O)OC(C)C)C(C2CC=CCC2)NC(=O)N1 (stereo not drawn) | 306 | 2% (inactive) | 17.1% (inactive) | 93 | 35.9% (inactive) | 98.9 | -0.322 (inactive) | 1.4e-05 (inactive) | 0.0059 (inactive) | 0.205% (inactive) | 9.1% (inactive)
7 | CCOC(=O)N1CCN(Cc2nc3c(c(=O)[nH]c(=O)n3C)n2Cc2cc(C)ccc2C)CC1 | 693 | -2.2% (inactive) | -78% (inactive) | 115 | -103% (inactive) | 119 | -0.505 (inactive) | -5.3e-05 (inactive) | 0.00433 (inactive) | 19.2% (inactive) | 27.4% (inactive)
8 | O=C(OCC(=O)c1cccs1)C1=COCCO1 | 656 | -7.6% (inactive) | -9.8% (inactive) | 105 | 5.3% (inactive) | 119 | -0.345 (inactive) | -2.7e-05 (inactive) | 0.00586 (inactive) | -24.9% (inactive) | -83.1% (inactive)
9 | O=C(COC(=O)c1cc(S(=O)(=O)N2CCOCC2)cs1)c1ccccc1 | 692 | -5.5% (inactive) | -9.6% (inactive) | 103 | -88.5% (inactive) | 114 | -0.485 (inactive) | -5.8e-05 (inactive) | 0.00656 (inactive) | 11.5% (inactive) | 29.5% (inactive)
10 | CCCCn1c(SCC(=O)NCc2ccccc2)nc2ccc(N3CCOCC3)cc2c1=O | 372 | 4.3% (inactive) | 10.3% (inactive) | 89 | -28% (inactive) | 110 | -0.351 (inactive) | 2.2e-06 (inactive) | 0.00561 (inactive) | -6.72% (inactive) | 5.47% (inactive)
11 | COc1cc(Nc2cc(C)nc3ncnn23)cc(OC)c1OC | 649 | -6.3% (inactive) | -4.4% (inactive) | 109 | -23.8% (inactive) | 112 | -0.56 (inactive) | 1.9e-05 (inactive) | 0.0068 (inactive) | 1.55% (inactive) | 31.7% (inactive)
12 | O=c1c2ccccc2nc(SCc2cn3ccsc3n2)n1-c1ccc(F)cc1 | 607 | 6.1% (inactive) | 9% (inactive) | 103 | 59.6% (active) | 71.6 | -0.626 (inactive) | 1.8e-05 (inactive) | 0.00521 (inactive) | 23.9% (inactive) | 22.8% (inactive)
13 | CC(=O)c1c(C)[nH]c(C(=O)OCc2nnc(-c3ccccc3)o2)c1C | 757 | -7.8% (inactive) | -14.5% (inactive) | 122 | -43.7% (inactive) | 110 | -0.639 (inactive) | 4.8e-05 (inactive) | 0.00623 (inactive) | 14.6% (inactive) | 12.4% (inactive)
14 | COc1ccc(CCNC(=O)c2cnn3ccccc23)c(OC)c1OC | 779 | -4.5% (inactive) | -37.7% (inactive) | 108 | -59.3% (inactive) | 115 | -0.558 (inactive) | -4.4e-06 (inactive) | 0.00687 (inactive) | 1.42% (inactive) | -10.8% (inactive)
15 | O=C(NC1CCCCCC1)c1c(F)c(F)c(F)c(F)c1F | 448 | 1.8% (inactive) | 3.9% (inactive) | 104 | 1.8% (inactive) | 118 | -0.299 (inactive) | -1.4e-05 (inactive) | 0.00585 (inactive) | 1.12% (inactive) | 12.3% (inactive)
16 | COC(=O)CCC(=O)Nc1ccc(OC)cc1 | 418 | 0% (inactive) | -15.3% (inactive) | 108 | 31.8% (inactive) | 101 | -0.51 (inactive) | -5.9e-05 (inactive) | 0.00654 (inactive) | 8.73% (inactive) | 19.4% (inactive)
17 | O=C1CC(Sc2nnc(-c3ccccc3)o2)C(=O)N1c1ccccc1 (stereo not drawn) | 677 | -1.1% (inactive) | 3.6% (inactive) | 105 | -12.2% (inactive) | 91.1 | -0.404 (inactive) | -6.5e-05 (inactive) | 0.00487 (inactive) | 4.52% (inactive) | 3.11% (inactive)
18 | COc1ccc(CC(=O)OCn2nnc3ccccc3c2=O)cc1 | 423 | -7% (inactive) | -25.9% (inactive) | 120 | -7.5% (inactive) | 115 | -0.416 (inactive) | -4.2e-05 (inactive) | 0.00601 (inactive) | 12% (inactive) | 16.4% (inactive)
19 | O=C(CSc1nnnn1C1CCCC1)N1CCN(C(=O)c2ccco2)CC1 | 367 | -10.3% (inactive) | 2% (inactive) | 105 | -54.2% (inactive) | 107 | -0.483 (inactive) | -2.2e-05 (inactive) | 0.00599 (inactive) | -2.14% (inactive) | 16.4% (inactive)
20 | Cc1ccc(S(=O)(=O)C2(C(=O)N3CCCCCC3)CC2)cc1 | 439 | -0.7% (inactive) | -0.7% (inactive) | 102 | -46.5% (inactive) | 122 | -0.611 (inactive) | 4.7e-05 (inactive) | 0.00663 (inactive) | 8.56% (inactive) | 1.57% (inactive)
21 | CCOC(=O)c1c(NC(=O)OC)sc2c1CCC2 | 496 | -0.5% (inactive) | 9.3% (inactive) | 82.8 | -35.7% (inactive) | 125 | -0.535 (inactive) | -1.5e-05 (inactive) | 0.00667 (inactive) | 7.95% (inactive) | 15.6% (inactive)
22 | COc1cc(C2c3c(n[nH]c3C)C(=O)N2c2ccc(C)cc2)ccc1O (stereo not drawn) | 335 | -8.1% (inactive) | -6% (inactive) | 86.3 | -34.1% (inactive) | 112 | -0.586 (inactive) | -2.8e-05 (inactive) | 0.00346 (inactive) | 3.65% (inactive) | -2.36% (inactive)
23 | COc1ccc(-c2nnc3sc(C(C)N4C(=O)c5ccccc5C4=O)nn23)cc1 (stereo not drawn) | 528 | -3.3% (inactive) | 2.3% (inactive) | 91.9 | -8.9% (inactive) | 105 | -0.45 (inactive) | 4.5e-05 (inactive) | 0.00329 (inactive) | -9.81% (inactive) | -4.7% (inactive)
24 | Cc1ccc(Nc2cc(C)nc3ncnn23)c(Cl)c1 | 551 | 7.9% (inactive) | -2.9% (inactive) | 69.8 | -65.9% (inactive) | 104 | -0.491 (inactive) | 4.8e-06 (inactive) | 0.00625 (inactive) | 6.25% (inactive) | 18.4% (inactive)
25 | Cc1cc2ncn(S(=O)(=O)c3ccc(S(=O)(=O)N4CCOCC4)cc3)c2cc1C | 311 | -3.3% (inactive) | 0.7% (inactive) | 93.4 | -98.8% (inactive) | 113 | -0.518 (inactive) | 1.7e-05 (inactive) | 0.00432 (inactive) | -0.351% (inactive) | 3.91% (inactive)
26 | Cc1cc(=O)[nH]c(S/C=C/c2ccccc2)n1 | 427 | -1.8% (inactive) | -8.6% (inactive) | 103 | 1.2% (inactive) | 80.7 | -0.603 (inactive) | -2e-05 (inactive) | 0.00593 (inactive) | -28.9% (inactive) | -89.2% (inactive)
27 | CC(C)COC(=O)C(C#N)c1nc2ccccc2nc1N1CCN(Cc2ccccc2)CC1 (stereo not drawn) | 296 | 4.2% (inactive) | 3.4% (inactive) | 91.2 | 17.8% (inactive) | 87 | -0.425 (inactive) | 8.1e-06 (inactive) | 0.00589 (inactive) | 14.6% (inactive) | 7.75% (inactive)
28 | Cn1c(=O)c2c(nc(NCC3CCCO3)n2C)n(C)c1=O (stereo not drawn) | 314 | 0.2% (inactive) | -10.3% (inactive) | 108 | -102% (inactive) | 122 | -0.609 (inactive) | -1.6e-05 (inactive) | 0.00331 (inactive) | 6.21% (inactive) | 6.02% (inactive)
